Test results reported in the supplement of paper PMC10338343.
± gives the standard deviation.

Each sequence was assayed on MILI (PIWIL2) piRISC loaded with piRNA #1 (26 nt) (assay: pre-steady-state target cleavage rate (min^-1); guide: piRNA #1 5'p-UGAGGUAGUAGGUUGUAUAGUAUCCA; higher = faster piRNA-guided slicing of the target). Details: auxiliary factor: 500 nM mouse GTSF1.
How it was run: (§1)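 With or without 500 nM GTSF1 partner protein, 1 nM active affinity-purified piRISC carrying one synthetic guide was mixed with 0.1 nM transcribed, DNA-blocked target RNA library in HEPES–potassium acetate buffer at 33 °C for 0–8 or 0–960 min. Uncleaved targets were sequenced and normalised to depth and to weakly complementary targets, three trials were pooled, and k3 was capped at 0.0001 min^-1. The pre-steady-state cleavage rate came from a burst-and-steady-state fit.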
With GGAGAGGAUACUAUAGCAACCUACUACCUCA the “pre-steady-state target cleavage rate” value was 0.129 ± 0.012. GGAGUGGAUACUAUACAAUCUACUACCUCA was tested, and the “pre-steady-state target cleavage rate” value was 0.127 ± 0.009. GGAGUGGAUACUAUACAACCUACUUCCUCA was tested, and the “pre-steady-state target cleavage rate” value was 0.00401 ± 0.0017.

What follows are sequences tested on EfPiwi piRISC loaded with piRNA #1 (26 nt) (assay: pre-steady-state target cleavage rate (min^-1); auxiliary factor: 500 nM Ephydatia muelleri Gtsf1; guide: piRNA #1 5'p-UGAGGUAGUAGGUUGUAUAGUAUCCA; MIWI and MILI are mouse PIWI proteins and EfPiwi is from a freshwater sponge; tags in brackets are library labels; higher = faster piRNA-guided slicing of the target). Details: not given.
How it was run: as §1
GGAGACCAUACUAUACAACCUAGUACGUCA was tested, and the “pre-steady-state target cleavage rate” value was 0.00483 ± 0.0024. In the case of GGAGUGGAUACUAUACAACCUACUAGCUGA, the “pre-steady-state target cleavage rate” value is reported as 0.00461 ± 0.0027. In the case of GGAGACCUAACUAUACAAGCCUACUACCUCA, the “pre-steady-state target cleavage rate” value is reported as 0.00432 ± 0.0033. With GGAGACCUAUGAUAUGAUCCUAGUACCUCA the “pre-steady-state target cleavage rate” value was under 0.0001. For GGAGACCUAUGAUAAGAACCUACUACCACA, the “pre-steady-state target cleavage rate” value was under 0.0001. With GGAGAGGUUACUAUACAACCUAGUACCUCA the “pre-steady-state target cleavage rate” value was 0.00366 ± 0.0015. With “GGAGACGAUACUAUACAACCUACUAGGAGA [g6:g24:cont:t1A]” the “pre-steady-state target cleavage rate” value was 0.00317 ± 0.0021. In the case of GGAGAGGAUACUAUACAACCUACUAGCUCA, the “pre-steady-state target cleavage rate” value is reported as 0.00484 ± 0.0019. With GGAGAGGAUACUAUAGCAACCUACUACCUCA the “pre-steady-state target cleavage rate” value was 0.0429 ± 0.019. For GGAGACCUAUGAUAACAACCUACUAGCACA, the “pre-steady-state target cleavage rate” value was under 0.0001. With GGAGUGGAUACUAUACAAUCUACUACCUCA the “pre-steady-state target cleavage rate” value was 0.105 ± 0.038. GGAGAGGAUACUAUACAACCUAGUACGUCA was tested, and the “pre-steady-state target cleavage rate” value was 0.0044 ± 0.0019. With GGAGUGGAUACUAUACAACCUACUACCGUCA the “pre-steady-state target cleavage rate” value was 0.00748 ± 0.0027. For “GGAGAGGAUACUAUACAACCUACUAGGAGA [g6:g25:cont:t1A]”, the “pre-steady-state target cleavage rate” value was 0.00363 ± 0.0023. GGAGACCUAACUAUACAAACCUACUACCUCA was tested, and the “pre-steady-state target cleavage rate” value was 0.00462 ± 0.0028. GGAGACCUUACUAUACAACCUAGUACGUCA was tested, and the “pre-steady-state target cleavage rate” value was 0.00357 ± 0.0023. In the case of GGAGAGGAUACUAUACAACCAACUAGCUCA, the “pre-steady-state target cleavage rate” value is reported as 0.00313 ± 0.0016. For GGAGUGGAUACUAUACAUCCUACUACGUCA, the “pre-steady-state target cleavage rate” value was 0.0038 ± 0.0013. For GGAGUGGAUACUAAACAACCUACUACCUCA, the “pre-steady-state target cleavage rate” value was 0.00791 ± 0.0037. With GGAGACCUAUGAUAUGUACCUACUACGCUCA the “pre-steady-state target cleavage rate” value was under 0.0001. For GGAGUGGAUACUAUACAACUCUACUACCUCA, the “pre-steady-state target cleavage rate” value was 0.00493 ± 0.003. GGAGUGGAUACUAAUCAACCUACUACCUCA was tested, and the “pre-steady-state target cleavage rate” value was 0.00495 ± 0.0038. In the case of GGAGUGGAUACUAUACAACCUACUUCCUCA, the “pre-steady-state target cleavage rate” value is reported as 0.00544 ± 0.0029. For GGAGACCUAACUAUACACCUACUACCUCA, the “pre-steady-state target cleavage rate” value was 0.00586 ± 0.0042. GGAGAGGAUACUAUUCAACCUAGUACCUCA was tested, and the “pre-steady-state target cleavage rate” value was 0.00256 ± 0.0017. GGAGACCUUACUUAUACAACCUACUACCUCA was tested, and the “pre-steady-state target cleavage rate” value was 0.00736 ± 0.0041. GGAGUGGAUACUAUACAACCUCACUACCUCA was tested, and the “pre-steady-state target cleavage rate” value was 0.00417 ± 0.0022. With GGAGACCUAUGAAUAGAACCUUCUACCUCA the “pre-steady-state target cleavage rate” value was under 0.0001. With GGAGAGGAUACUAUACAACUUACUACCUCA the “pre-steady-state target cleavage rate” value was 0.0083 ± 0.0042. For GGAGACCUAUGUAUACAACCAAGUACCUCA, the “pre-steady-state target cleavage rate” value was under 0.0001. For GGAGACCUAUGAUAUGUUCCUACUACUCUCA, the “pre-steady-state target cleavage rate” value was under 0.0001. For GGAGACGAAACUAAACAACCUACUACCUCA, the “pre-steady-state target cleavage rate” value was 0.00324 ± 0.0032. In the case of GGAGACCAUACUAUACAACCUAGUACCUGA, the “pre-steady-state target cleavage rate” value is reported as 0.00278 ± 0.0021. With GGAGACCAUACUAUACAACGCUACUACCUCA the “pre-steady-state target cleavage rate” value was 0.0082 ± 0.0044. For GGAGACGAUACUAUACAACCUAGUACCACA, the “pre-steady-state target cleavage rate” value was 0.00488 ± 0.0029. In the case of GGAGACCUAACGAUACAACCUACUACCUCA, the “pre-steady-state target cleavage rate” value is reported as 0.0136 ± 0.0071. GGAGUGGAUACUAUACAACCUACUACGUCA was tested, and the “pre-steady-state target cleavage rate” value was 0.00568 ± 0.0024. With GGAGACCAGUACUAUACAACCUACUACCUCA the “pre-steady-state target cleavage rate” value was 0.0152 ± 0.0063. For GGAGAGGAUACUAUACAACCUACUUCCUGA, the “pre-steady-state target cleavage rate” value was 0.00331 ± 0.0022. In the case of GGAGACGAUACUAUACAACCUACUAGCUGA, the “pre-steady-state target cleavage rate” value is reported as 0.00481 ± 0.0027.
